Source: PubChem BioAssay (Broad Institute)
Shown is part of a subset that was picked to be rich in hits.
IDE exosite FP – exo-site inhibitors of human IDE, primary screen, biochemical, fluorescence anisotropy, probe displacement; 17,000 tested, 6.3% active; purified IDE, FL-6b probe fluorescence polarization; stronger effect = lower value; AID 1259349, 2017; z-score at 20 µM;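 active means z-score of -3 or lower, meaning strong loss of probe binding signal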;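 further: His-tagged human IDE residues 42-1019 made in E. coli with 30 nM FL-6b probe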
Target sequence (P14735 42-1019 limits assumed): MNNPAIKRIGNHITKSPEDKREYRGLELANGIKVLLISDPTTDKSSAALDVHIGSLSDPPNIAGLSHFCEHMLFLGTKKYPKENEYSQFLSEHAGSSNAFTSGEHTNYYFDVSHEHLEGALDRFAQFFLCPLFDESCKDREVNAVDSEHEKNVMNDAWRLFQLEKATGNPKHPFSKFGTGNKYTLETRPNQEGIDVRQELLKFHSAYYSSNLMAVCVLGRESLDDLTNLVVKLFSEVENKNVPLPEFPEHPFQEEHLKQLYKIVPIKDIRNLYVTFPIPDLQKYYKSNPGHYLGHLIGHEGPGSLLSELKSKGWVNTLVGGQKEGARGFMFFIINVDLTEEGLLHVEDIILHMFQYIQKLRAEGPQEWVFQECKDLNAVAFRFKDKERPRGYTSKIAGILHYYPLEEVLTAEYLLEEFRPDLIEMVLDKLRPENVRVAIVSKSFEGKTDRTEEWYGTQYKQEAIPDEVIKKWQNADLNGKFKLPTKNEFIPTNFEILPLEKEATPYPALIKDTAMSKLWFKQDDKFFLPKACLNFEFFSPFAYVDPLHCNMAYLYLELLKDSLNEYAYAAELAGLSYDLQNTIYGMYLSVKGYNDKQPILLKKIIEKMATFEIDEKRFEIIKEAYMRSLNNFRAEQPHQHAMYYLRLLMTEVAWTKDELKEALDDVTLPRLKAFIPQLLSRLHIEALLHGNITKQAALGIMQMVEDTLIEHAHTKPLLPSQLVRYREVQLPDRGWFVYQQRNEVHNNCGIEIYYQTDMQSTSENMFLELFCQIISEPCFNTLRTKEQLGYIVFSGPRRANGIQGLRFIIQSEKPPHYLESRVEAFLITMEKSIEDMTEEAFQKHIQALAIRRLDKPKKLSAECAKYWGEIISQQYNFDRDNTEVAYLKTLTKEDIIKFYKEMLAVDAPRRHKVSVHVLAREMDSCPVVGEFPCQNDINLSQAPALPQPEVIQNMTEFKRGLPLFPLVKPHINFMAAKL
Large screens that a line does not name were inactive.

O=C(NC1CCCC1)N1CCCCN2[C@H](CO)[C@H](c3ccc(/C=C/c4ccccc4)cc3)[C@@H]2C1	IDE exosite FP -9.7
CCN1CC(=O)N2[C@@H](CO)[C@H](c3ccc(Br)cc3)[C@@H]2C1	none
O=C(CN1CCOCC1)N1CCCCN2[C@@H](CO)[C@@H](c3ccc(C#Cc4ccccc4)cc3)[C@@H]2C1	IDE exosite FP -5.5
COc1ccc2c3c(n(C)c2c1)[C@@H](CO)N(Cc1ccccc1OC)CC31CN(C)C1	none
COc1ccc(-c2ccc([C@H]3[C@H](C#N)N(C(=O)C4CCCC4)[C@H]3CO)cc2)cc1	none
C[C@@H]1CN([C@@H](C)CO)C(=O)c2cc(NC(=O)Nc3cccc4ccccc34)ccc2O[C@@H](C)CCCCO[C@@H]1CN(C)Cc1ccc(C(F)(F)F)cc1	none
CCC(=O)N1CC(=O)N2[C@H](CO)[C@@H](c3ccc(C#Cc4cccnc4)cc3)[C@@H]2C1	none
COc1cccc(-c2ccc([C@@H]3[C@@H](CO)N4CCCCN(C(=O)NC(C)C)C[C@H]34)cc2)c1	IDE exosite FP -6.6
COc1ccc(C[C@@H]2CCn3nncc3COC[C@@H](CC(C)C)NC2=O)cc1	none
COc1ccccc1C#Cc1ccc([C@H]2[C@H]3CN(S(C)(=O)=O)CCCCN3[C@H]2CO)cc1	IDE exosite FP -9.8
N#C[C@H]1[C@H](c2ccccc2)[C@@H](CO)N1C(=O)c1ccc2c(c1)OCO2	none
O=C(NC1CCCC1)N1CC(=O)N2[C@H](CO)[C@H](c3ccc(C4=CCCCC4)cc3)[C@@H]2C1	none
C[C@@H]1CN([C@H](C)CO)C(=O)c2ccccc2-c2ccccc2CO[C@H]1CN(C)S(=O)(=O)c1cn(C)cn1	none
COc1ccccc1C#Cc1ccc([C@H]2[C@H]3CN(CCC(F)(F)F)CCCCN3[C@H]2CO)cc1	IDE exosite FP -7.2
COC(=O)c1ccc(CN2CC(=O)N3[C@H](CO)[C@@H](c4ccc(-c5ccc(OC)cc5)cc4)[C@H]3C2)cc1	none
CC(=O)N1CCCCN2[C@@H](CO)[C@@H](c3ccc(-c4cccc(C)c4)cc3)[C@@H]2C1	none
COc1ccccc1NC(=O)N1CCCCN2[C@H](CO)[C@H](c3ccc(C#Cc4ccccc4)cc3)[C@@H]2C1	none
COCC(=O)N1CC(=O)N2[C@H](CO)[C@H](c3ccc(C#CC4CCCCC4)cc3)[C@H]2C1	none
COc1ccc2c3c(n(C)c2c1)[C@@H](CO)N(C(C)=O)CC31CCN(Cc2ccccc2OC)CC1	none
OC[C@@H]1[C@@H](c2ccc(C#CC3CCCC3)cc2)[C@H]2CN(CCC(F)(F)F)CCCCN12	none
CCCNC(=O)N1[C@H](C#N)[C@H](c2ccc(C#Cc3ccc(F)cc3)cc2)[C@@H]1CO	none
Cc1ccc(-c2ccc([C@@H]3[C@H]4CN(C(=O)c5ccncc5)CCCCN4[C@H]3CO)cc2)cc1	none
CC(=O)NC[C@@H]1[C@@H](c2ccccc2)[C@H](CO)N1C(=O)Cc1cccnc1	none
O=C(C1CCCC1)N1CC(=O)N2[C@H](CO)[C@@H](c3ccc(C#CC4CCCC4)cc3)[C@@H]2C1	none
CCC(=O)N1CC(=O)N2[C@H](C1)[C@H](c1ccc(C#CC(C)C)cc1)[C@@H]2CO	none
N#C[C@@H]1[C@@H](c2ccc(-c3ccncc3)cc2)[C@@H](CO)N1C(=O)Cc1ccccc1	none
COc1ccccc1-c1ccc([C@@H]2[C@H](C#N)N(C(=O)C3CCC3)[C@H]2CO)cc1	none
COCC(=O)N1CC(=O)N2[C@@H](CO)[C@@H](c3ccc(C#CCc4ccccc4)cc3)[C@@H]2C1	IDE exosite FP -4.7
CCC(=O)N1CC2(C1)CN(Cc1cccc(Cl)c1)[C@H](CO)c1[nH]c3cc(OC)ccc3c12	none
O=C(C1CCOCC1)N1CC(=O)N2[C@@H](CO)[C@@H](c3ccc(C#CCc4ccccc4)cc3)[C@@H]2C1	none
COc1ccccc1-c1ccccc1[C@@H]1[C@H](C#N)N(C(=O)C2CCC2)[C@H]1CO	none
CCCC#Cc1ccc([C@H]2[C@@H](CO)N3CCCCN(Cc4ccncc4)C[C@H]23)cc1	none
COc1cccc(-c2ccc([C@H]3[C@@H](CO)N4CCCCN(C(=O)NC(C)C)C[C@H]34)cc2)c1	IDE exosite FP -8.1
COc1ccc2c3c(n(C)c2c1)[C@@H](CO)N(Cc1cccc(Cl)c1)CC31CCN(C(=O)C2CC2)CC1	none
O=C(Cc1ccccn1)N1CC(=O)N2[C@H](CO)[C@@H](c3ccc(C#CCC4CCCC4)cc3)[C@@H]2C1	none
CCCC#Cc1ccc([C@@H]2[C@H](CO)N3C(=O)CN(C(=O)Nc4cccc(F)c4)C[C@@H]23)cc1	none
CS(=O)(=O)N1CCCCN2[C@H](CO)[C@@H](c3ccc(C#Cc4ccccn4)cc3)[C@H]2C1	none
O=C(c1ccccc1F)N1CC[C@H]2[C@H](CO)Nc3ccc(Br)cc3[C@H]21	none
N#C[C@H]1[C@@H](c2ccc(C3=CCCCC3)cc2)[C@@H](CO)N1S(=O)(=O)c1ccccc1	none
O=C(c1cccc(F)c1)N1CC(=O)N2[C@H](CO)[C@@H](c3ccc(-c4ccccc4)cc3)[C@@H]2C1	none
CC(C)CC#Cc1ccc([C@@H]2[C@@H](CO)N3C(=O)CN(C(=O)c4ccc5c(c4)OCO5)C[C@@H]23)cc1	none
N#C[C@H]1[C@@H](c2ccc(-c3cccnc3)cc2)[C@@H](CO)N1C(=O)Nc1ccc(F)cc1	none
C/C=C/c1ccc([C@H]2[C@@H](CO)N(C(=O)NC(C)C)[C@H]2CNC(C)=O)cc1	none
CCC(=O)N1CCCCN2[C@H](CO)[C@H](c3ccc(C#Cc4cccnc4)cc3)[C@@H]2C1	IDE exosite FP -10
N#C[C@H]1N[C@H](CO)[C@H]1c1ccccc1	none
COc1ccccc1C#Cc1ccc([C@@H]2[C@@H](CO)N3CCCCN(CCC(F)(F)F)C[C@H]23)cc1	none
C/C=C/c1ccc([C@H]2[C@@H](CNC(=O)CC3CC3)N(C(C)=O)[C@H]2CO)cc1	none
C[C@@H](O)C#Cc1ccc([C@@H]2[C@@H](CO)N3CCCCN(CC4CC4)C[C@H]23)cc1	none
O=C(Nc1ccc(-c2ccccc2)cc1)[C@@H]1[C@@H](CO)[C@@H]2Cn3c(cccc3=O)[C@@H]2N1CC1CCOCC1	none
CCC(=O)NC[C@H]1N[C@H](CO)[C@@H]1c1ccc(-c2ccccc2F)cc1	none
CCCNC(=O)N1CC(=O)N2[C@@H](CO)[C@H](c3ccc(C#Cc4cccc(OC)c4)cc3)[C@@H]2C1	none
COc1ccc2c3c([nH]c2c1)[C@H](CO)N(CC1CC1)CC31CCN(C(=O)Nc2cccc(F)c2)CC1	none
O=C(C1CCCCC1)N1CC(=O)N2[C@@H](CO)[C@H](c3ccc(-c4ccccc4F)cc3)[C@@H]2C1	none
CCC(=O)N(C)C[C@@H]1[C@@H](c2ccc(-c3ccccc3F)cc2)[C@H](CO)N1C(C)=O	none
Cc1noc(C)c1S(=O)(=O)N(C)C[C@H]1OCc2ccccc2-c2c(n(C)c3ccccc23)C(=O)N([C@H](C)CO)C[C@@H]1C	none
O=C(Nc1ccccc1)N1CCCCN2[C@H](CO)[C@H](c3ccc(C#Cc4cccnc4)cc3)[C@@H]2C1	IDE exosite FP -4.2
O=C(CCN1CCCCC1)N[C@H]1CC[C@H](CC(=O)N2CCC(Cc3ccccc3)CC2)O[C@@H]1CO	none
O=C(NC1CCCCC1)N1CC(=O)N2[C@H](CO)[C@@H](c3ccc(/C=C/c4ccccc4)cc3)[C@H]2C1	IDE exosite FP -4.4
